Among the data in ChEMBL document CHEMBL4513216, “Probing the Open Global Health Chemical Diversity Library for Multistage-Active Starting Points for Next-Generation Antimalarials” (ACS Infect Dis, 2020) are INHIBITION values, retold here.

The structures appear in SMILES notation. The whole screen tested about 69,000 compounds, of which about 8,600 (12%) showed an effect of 50% or more. For the sample, strong results were picked, then their nearest neighbours and some compounds at random.

The experiment concerns Plasmodium berghei. Briefly: Screen against P. berghei liver stage (PbLuc), transformed with Luciferase, at 10uM. To be noted: tested at 10 uM. The experiment is classed as functional, HepG2.
On to `COCCN1CCC(CNC(=O)C2(c3cc(C)cc(C)c3)CC2)CC1`, for which the INHIBITION is listed as 26.5%.
As to `O=c1c(=CS(=O)(=O)Nc2ccc(Br)cc2)[nH]c(=O)n2cccc12`, the INHIBITION is on record as 67.3%.
Take `COc1ccc(-n2cc(CNC(=O)c3ccccn3)nn2)cc1`: the INHIBITION was -15.9%.
For `COC(=O)c1oc(CNC(C)(C)CO)cc1C`, the INHIBITION was -3.35%.
As to `CCn1c(C)cc(C(=O)N2CCCC(n3ccnc3C)C2)c1C` (stereo not drawn), the INHIBITION is -11.3%.
Under `COc1cc2c(cc1CNC(=O)Cc1ccc(C)nc1)OC(C)C2` (stereo not drawn) stands -25.3%.
With `CS(=O)(=O)NCC1CCCCN1C(=O)c1csc(-c2ccsc2)n1` (stereo not drawn) the figure was -89.3%.
As for `O=C(NCCc1ccc(Cl)s1)NCc1nnc2n1CCCC2`, the INHIBITION came out at 21%.
Under `CC(C)NC(=O)c1ccc2nnc(C3CCN(S(C)(=O)=O)C3)n2c1` (stereo not drawn) stands 10.6%; under `CCOC(=O)C1CCN(Cc2csc(-c3ccc(C)o3)n2)CC1`, 0.914%; under `Fc1ccc(CN2Cc3nccn3CC(CN3CCOCC3)C2)cc1` (stereo not drawn), 32.2%.
Under `Cc1cc(NCC2CCCCC2)n2ncnc2n1` stands 9.8%; under `CN(C)CCNC(=O)c1cc2n(n1)CCN(C(=O)CC(C)(C)C)C2`, -15.7%.
With `COc1c(CNCc2ccc(C(=O)N(C)C)cc2)c(C)nn1C` the figure was 56.3%; with `Cc1cc(CN2CCCC2c2noc(C(C)C)n2)on1` (stereo not drawn), 47%; with `CCOCCN1CCN(Cc2nc(C)no2)CC1CC` (stereo not drawn), 54.4%.
Turning to `O=C(Nc1c(N2CCCC2)cccc1N1CCCC1)c1ccccn1`, the INHIBITION stood at 55.4%.
Under `CCN(CC)Cc1ccc(C(=O)NC2CCc3cc(F)ccc32)o1` (stereo not drawn) stands 9.91%; under `CO[C@H]1CN(C(C)C)C[C@@H]1NC(=O)Nc1ccc(C(F)(F)F)cc1`, 40.3%; under `O=C(NCC(=O)N1CCCC1Cc1cccc(F)c1)c1ccccn1` (stereo not drawn), -6.51%.
With `Cn1ccnc1CN1CCC2(CC(=O)N(c3cncnc3)C2)C1` (stereo not drawn) the figure was 33.5%; with `CCc1c(C)sc2nc3n(CCN(C)C)nc(SC)n3c(=O)c12`, 30.5%; with `CC(C)c1nnsc1CNC(=O)C1CCN(C(=O)C2CCCC2)CC1`, 41.6%.
With `CCCOC(=O)N1CCn2nc(-c3nc4ccccc4n3C)cc2C1` the figure was 61.1%; with `O=C(c1ncn2c(C3CCN(CC4CC4)CC3)ccnc12)N1CCCC1`, 12.7%.
As to `O=C(O)c1ccn(-c2ccc(NC(=O)c3ccccc3Cl)cc2)n1`, the INHIBITION is recorded as 46.1%.
With `CN(C)CCNC(=O)c1ccc(OC2CCN(CC3CC3)CC2)c(Cl)c1` the figure was -73.6%; with `Cc1nccn1-c1ccc(CNS(=O)(=O)N2CCCC(C)C2)cn1` (stereo not drawn), 37.7%.
In the case of `O=C(C1CC1)N1CCC2(COCc3cnc(N4CCOCC4)nc32)C1` (stereo not drawn), the INHIBITION stood at 60.1%.
With `COCC1CCN(S(=O)(=O)c2ccc(C(=O)NCC(F)F)cc2)C1` (stereo not drawn) the figure was 10.6%; with `Cc1ccccc1-c1cncc(C2CCN(Cc3ccccn3)CC2)n1`, 19.6%; with `Cc1n[nH]c(C2CN(C(=O)c3csnn3)CCO2)n1` (stereo not drawn), 35.1%.
Under `Cc1ccc(C(=O)N2CC(Oc3ccccc3C)C2)s1` stands 18.4%; under `Cc1cc(Br)c(O)c(C(=O)N2CCC(CN3CCCCCC3)CC2)c1`, 28.1%; under `Cc1nc(C)c(C(=O)N2CCc3[nH]nc(COc4ccccc4)c3C2)s1`, 49.5%.
Under `O=C(NC1CC1)c1cnc(-c2noc3cc(N4CCCCC4)ccc23)s1` stands 95.5%.
On to `O=C(c1ccoc1)N1CCc2ncc(Cn3cccn3)n2CC1`, for which the INHIBITION is -3.33%.
Take `CC(C)CN1C(=O)CO[C@@H]2CN(C(=O)[C@H]3CCCO3)C[C@H]21`: the INHIBITION was 36.4%.
Under `COCCN(Cc1ccoc1)C(=O)c1ccc(Cl)s1` stands 25.1%; under `Clc1ccccc1CCn1ccnc1-c1cn(C2CCNCC2)nn1`, 22.4%.
Under `CNc1cc(N2CCC(O)(CNC(=O)c3ccc(C)nc3)C2)ncn1` (stereo not drawn) stands 12.3%; under `O=C1CCCC2=Nc3nonc3NC(c3ccccc3F)C12` (stereo not drawn), 12.3%.
Under `CC(C)CSCCCNC(=O)C1CCOCC1` stands 6.54%; under `CNC(=O)c1ccnc(CC2COc3c(cccc3OC)C2)c1` (stereo not drawn), -9.54%.
As to `CCOc1ccc(C(=O)N(C)Cc2nccn2CC(F)(F)F)cc1`, the INHIBITION is 21.7%.
Regarding `COc1ccccc1C(O)CNc1nccc(-c2ccc(C)nc2C)n1` (stereo not drawn), the INHIBITION is given as 0.868%.
As to `Cc1cccc(C(=O)N2CCCSCC2CN2CCCC2)c1` (stereo not drawn), the INHIBITION was -19.7%.
On to `CCS(=O)(=O)N1CCCC(c2ccnc(N(C)C)c2)C1` (stereo not drawn), for which the INHIBITION came out at 0.301%.
Under `CN(C)C(=O)CN1C(=O)CCC12CCN(Cc1ccsc1)CC2` stands 17.4%; under `COCCCN(C)c1cc(C(F)(F)F)nc(-c2cccnc2)n1`, 59.4%.
Under `CN(C)CC(Nc1nc(N)nc2c1CCNCC2)c1ccccc1` (stereo not drawn) stands 72.7%; under `CC(Cn1cncn1)NC(=O)Nc1ccc(F)cc1OCC1CC1` (stereo not drawn), -21.1%.
As for `Cc1cccc(CN2Cc3[nH]nc(COCCO)c3C2)n1`, the INHIBITION turned out to be 29%.
Consider `CC1CCc2n[nH]c(C(=O)NCCCc3ccco3)c2C1` (stereo not drawn), for which the INHIBITION is recorded as 6.32%.
For `COc1ccc(OCCc2nnc(NC(C)=O)s2)cc1`, the INHIBITION was 20.9%.
Under `COc1nn(C)c2c1CCCN(S(=O)(=O)c1cccc(C)c1)C2` stands 80.2%; under `COc1ccc(Cc2nc3c([nH]2)CC(C)(C)CNC3=O)c(OC)c1`, 16.8%.
With `Cc1cc(C)nc(C2CCCN2C(=O)c2cnco2)n1` (stereo not drawn) the figure was 12.8%; with `CSc1ccccc1C(C(=O)O)N1CCN(Cc2ccccn2)CC1` (stereo not drawn), 33.5%; with `Cc1nc(CN2CCc3c(nc(C4CC4)n3C)C2)nc2ccccc12`, 74.1%.
With `COc1ccc(CN(Cc2ccsc2)CC2CCCO2)cn1` (stereo not drawn) the figure was 61.6%; with `CC(c1ccco1)N(C(=O)c1cc2c([nH]c1=O)CCCC2=O)C1CC1` (stereo not drawn), -65.3%.
Take `CCCc1noc(CCC(=O)N2CCCC2c2cccc(OC)c2)n1` (stereo not drawn): the INHIBITION stood at -34%.
On to `Cc1cc2nc(C(C)C)cc(NC(C)c3nncn3C)n2n1` (stereo not drawn), for which the INHIBITION was 47.6%.
Under `CCNC(=O)N1CCc2ccc(NC(=O)NCc3ccsc3)cc21` stands 47%; under `Cc1nc(Nc2cnccn2)cc(C2CCN(CCO)C2)n1` (stereo not drawn), 23.2%; under `CCC(=O)NC1CCCN(c2cncc(OCc3ccccc3)n2)C1` (stereo not drawn), 1.56%.
Under `CCOc1ncccc1NC(=O)N1CCN(c2cccc(C)c2C)CC1` stands 90.4%.
